# Source: PubChem BioAssay
# Activity calls are given as the source filed them. Unless noted, the rule behind the calls is not given here.
# Legend:
# [1] = tested on: XIP peptide (Xip251-270) binding; assay: XIP fragment 251-270 binding compounds – biochemical, small-molecule microarray, fluorescence 635/667 nm, 0.1 µg/mL protein, primary screen (AID 1182); conditions: fluorescent protein binding, 635 nm, higher = more signal, called active from +8 up or from −8 down
# XIP peptide (Xip251-270) = assay: compounds binding XIP fragment 251-270 – biochemical, small-molecule microarray, fluorescence 635/667 nm, 0.5 µg/mL protein, primary screen (AID 1183); conditions: fluorescence 635 nm, higher = more signal
# [2] = blood-stage malaria parasite viability loss – strain 3D7, DAPI fluorescence, 100 nL, primary screen (AID 1184);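 note: parasites grown inside human red blood cells in medium with human serum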; conditions: P. falciparum 3D7 growth, 3 d, higher = more signal
# [3] = biological target: Homeobox protein Hox-A13 (Mus musculus) (UniProt Q62424); assay: disruptors of Hoxa13 oligonucleotide interaction – biochemical, fluorescence polarization, labeled oligonucleotide, primary screen (AID 1185); conditions: Hoxa13:DNA binding, 15 min, higher = more signal, called active from +8 up or from −8 down
# [4] = blockers of DNA damage checkpoint Chk1 activation – imaging, HeLa, hydroxyurea, phospho-Chk1 antibody, percent positive cells, primary screen (AID 1186); conditions: hydroxyurea-induced phospho-Chk1 immunofluorescence imaging, higher = more signal
# [5] = blockers of DNA damage checkpoint Chk1 activation – imaging, HeLa, hydroxyurea, phospho-Chk1 nuclear intensity, primary screen (AID 1187); conditions: hydroxyurea-induced phospho-Chk1 immunofluorescence imaging, higher = more signal
# Homeobox protein Hox-A13 (Mus musculus), sequence (Q62424 whole entry, looked up): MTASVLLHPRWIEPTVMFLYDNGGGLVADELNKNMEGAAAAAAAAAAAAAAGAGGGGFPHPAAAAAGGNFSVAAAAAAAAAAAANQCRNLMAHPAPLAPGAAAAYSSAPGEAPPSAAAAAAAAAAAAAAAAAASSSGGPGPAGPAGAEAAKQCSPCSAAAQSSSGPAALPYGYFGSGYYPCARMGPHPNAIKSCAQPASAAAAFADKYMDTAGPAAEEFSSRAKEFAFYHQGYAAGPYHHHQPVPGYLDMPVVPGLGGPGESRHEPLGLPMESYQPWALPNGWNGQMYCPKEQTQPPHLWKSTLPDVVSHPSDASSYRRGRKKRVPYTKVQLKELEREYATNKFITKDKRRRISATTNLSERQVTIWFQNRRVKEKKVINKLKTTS
SMILES,composite z-score [1],composite z-score (XIP peptide (Xip251-270)),z-score [2],z-score [3],z-score [4],z-score [5]
COc1cc2c(cc1O)C(c1cccs1)N(Cc1sc3ccccc3c1Cl)CC2 (stereo unspecified),0.791 (inactive),0.867,-1.66,-1.54 (inactive),0.326 (inactive),0.638 (inactive)
C=C(COC)C(=O)CC[C@@H](OC(=O)c1cccnc1)c1ccccc1OCCO,-0.288 (inactive),-0.576,-3.07,-4.3 (inactive),0.329 (inactive),0.162 (inactive)
C=C[C@@H](OC)[C@H](OC(=O)Nc1ccc(SC)cc1)c1ccc(OCCO)cc1,-0.302 (inactive),0.709,0.0419,-5.58 (inactive),-0.0838 (inactive),0.168 (inactive)
CCN(CC)c1ccc(N2CC=CC34O[C@@H]5/C=C\CCC(C)OC(=O)C5[C@H]3C(=O)N(C(C)CO)[C@@H]4C2=O)cc1 (stereo partly specified),-0.187 (inactive),0.56,0.2,-5.38 (inactive),-0.713 (inactive),-0.257 (inactive)
NCCCCCNC(=O)[C@H]1C[C@H]2C(=O)N[C@@H](Cc3ccccc3)C(=O)N2[C@H]1c1ccc(O)cc1,1.46 (inactive),0.75,-0.236,-3.78 (inactive),1.01 (inactive),0.921 (inactive)
CN(C)CCCNC(=O)[C@@H]1c2ccccc2C(=O)N(C2CCCCC2)[C@H]1c1ccc(CO)cc1,2.33 (inactive),0.834,-1.99,1.8 (inactive),0.208 (inactive),0.393 (inactive)
O=C1[C@@]23C=C(Br)[C@H](C[C@@H]2COC3)[C@@]12CO2,-0.0944 (inactive),0.0556,2.53,0.786 (inactive),0.854 (inactive),0.352 (inactive)
COC(=O)[C@@]1(Cc2ccccc2)[C@H]2c3cc(C(=O)N4CCCC4)n(CCSCCO)c3C[C@H]2CN1C(=O)c1ccccc1,0.343 (inactive),0.752,-1.7,-5.06 (inactive),1.45 (inactive),0.501 (inactive)
COc1ccc(C#Cc2ccc3c(c2)[C@]2(C(=O)N3)[C@H](C(=O)N3CCCCCCC3)[C@H]3C(=O)O[C@H](c4ccccc4)[C@H](c4ccccc4)N3[C@@H]2c2ccc(O)cc2)cc1,2.34 (inactive),0.755,-1.56,0.625 (inactive),-0.25 (inactive),-0.372 (inactive)
COCCOC(=O)N1C(=O)[C@@]2(c3ccccc31)[C@H](c1ccccc1OCCO)N1[C@H](c3ccccc3)[C@H](c3ccccc3)OC(=O)[C@H]1[C@@H]2C(N)=O,2.37 (inactive),0.784,-0.946,-4.81 (inactive),0.0327 (inactive),0.12 (inactive)
CCC(CC)C(O)C1C=CC2C(=O)N(c3ccccc3)C(=O)C2N1Nc1ccc([N+](=O)[O-])cc1 (stereo unspecified),0.39 (inactive),0.493,1.38,-3.49 (inactive),-0.37 (inactive),-1.56 (inactive)
NCCCCCNC(=O)[C@@H]1C[C@@H]2C(=O)N3CCC[C@H]3C(=O)N2[C@@H]1c1ccc(O)cc1,0.0353 (inactive),0.0129,0.0766,-1.74 (inactive),0.299 (inactive),0.235 (inactive)
C=C(CCCC)C(=O)CC[C@H](OC(C)=O)c1ccc(OCCO)cc1,0.783 (inactive),0.227,-3.07,-6.07 (inactive),-0.427 (inactive),-0.523 (inactive)
COC(=O)C(CC#Cc1ccc2c(c1)[C@]1(C(=O)N2)[C@H](C(=O)Nc2nc3ccccc3s2)[C@H]2C(=O)O[C@H](c3ccccc3)[C@H](c3ccccc3)N2[C@@H]1c1ccc(OCCO)cc1)C(=O)OC,3.13 (inactive),0.771,-2.1,0.713 (inactive),0.0974 (inactive),0.531 (inactive)
CO[C@H]1O[C@H](CO)[C@@H](OC(=O)CCc2ccccc2)[C@H](OC(=O)c2cc3ccccc3[nH]2)[C@H]1OC(=O)c1cc2ccccc2[nH]1,0.983 (inactive),0.637,-1.03,-0.797 (inactive),-0.616 (inactive),-1.27 (inactive)
COC(=O)[C@@]1(Cc2ccc(F)cc2)[C@H]2c3cc(C(=O)N4CCCC4)n(CC4CC4)c3C[C@H]2CN1C(=O)c1ccccc1,1.84 (inactive),0.245,-1.36,-4.69 (inactive),0.396 (inactive),0.0021 (inactive)

SMILES,composite z-score [1],composite z-score (XIP peptide (Xip251-270)),z-score [2],z-score [3],z-score [4],z-score [5]
CN1C(=O)C2C(C1=O)C1C=C(CCCO)C2C(c2cccs2)N1Cc1cc2c(cc1Br)OCO2 (stereo unspecified),0.0841 (inactive),0.757,-0.654,-8.9 (active),0.214 (inactive),0.228 (inactive)
C=C(C(=O)CC[C@@H](OC(=O)c1ccccc1-c1ccccc1C(=O)O)c1ccccc1OCCO)C(C)C,0.341 (inactive),0.698,-2.04,-5.82 (inactive),0.57 (inactive),0.916 (inactive)
C=CCNC(=O)[C@@H]1[C@H]2C(=O)O[C@H](c3ccccc3)[C@H](c3ccccc3)N2[C@H](c2ccc(OCCO)cc2)[C@@]12C(=O)N(C(=O)OCCOC)c1ccc(C#CCCO)cc12,0.649 (inactive),0.69,-1.56,-1.19 (inactive),-0.604 (inactive),-0.826 (inactive)
C=C(COC)/C(=C/C[C@@H](OC(=O)c1ccncc1)c1ccccc1OCCO)c1cc(C(=O)OC)ccc1OC,-0.115 (inactive),-0.728,-2.97,-4.02 (inactive),0.386 (inactive),0.77 (inactive)
COCCOC(=O)N1C(=O)[C@@]2(c3cc(C#CCC(C(=O)OC)C(=O)OC)ccc31)[C@H](C(=O)NC[C@H](O)c1ccccc1)[C@H]1C(=O)O[C@H](c3ccccc3)[C@H](c3ccccc3)N1[C@@H]2c1ccc(OCCO)cc1,3.06 (inactive),0.64,-2.28,-0.301 (inactive),0.0558 (inactive),0.176 (inactive)
C=C(/C(=C/C[C@@H](OC(=O)c1ccncc1)c1cccc(OCCO)c1)c1cnc2ccccc2c1)C(C)C,0.601 (inactive),0.602,-2.88,-4.48 (inactive),0.242 (inactive),0.258 (inactive)
[N-]=[N+]=NCc1ccccc1[C@@H]1OC(c2ccc(OCCCO)cc2)=N[C@]1(Cc1ccccc1)C(=O)NCCN1CCOCC1,-0.256 (inactive),0.77,-2.2,-1.66 (inactive),-0.294 (inactive),-0.108 (inactive)
COC(=O)[C@@]1(Cc2ccccc2CN=[N+]=[N-])N=C(c2ccc(OCCCO)cc2)O[C@H]1c1ccccc1,2.54 (inactive),0.766,-2.34,-4.51 (inactive),0.022 (inactive),0.55 (inactive)
CC(C)C[C@@H]1NC(=O)[C@@H]2C[C@H](C(=O)NCCCCCC[N+](C)(C)C)[C@H](c3cccc(OCCO)c3)N2C1=O,0.753 (inactive),0.869,0.169,-5.12 (inactive),-0.282 (inactive),-0.178 (inactive)
COCCOC(=O)N1C(=O)[C@@]2(c3cc(C#CCCO)ccc31)[C@H](C(N)=O)[C@H]1C(=O)O[C@H](c3ccccc3)[C@H](c3ccccc3)N1[C@@H]2c1ccc(OCCO)cc1,1.56 (inactive),0.769,-0.624,-1.24 (inactive),0.0923 (inactive),-0.0574 (inactive)
COCC(=C=CC[C@@H](O)c1cccc(OCCO)c1)CCO,1.14 (inactive),-0.347,-0.315,-1.85 (inactive),-1.38 (inactive),-0.0691 (inactive)
C=CCN1C(=O)[C@]2(O[C@H](CCO)[C@@H]([Si](C)(C)c3ccc(OC)cc3)[C@@H]2C)c2cc(N3C(=O)COc4ccccc43)ccc21,0.879 (inactive),0.677,-2.85,-3.34 (inactive),-1.42 (inactive),-1.34 (inactive)
COC(=O)[C@@]1(Cc2ccccc2)[C@H]2c3cc(C(=O)N(C)C)n(CCn4cc([N+](=O)[O-])nc4C)c3C[C@H]2CN1C(=O)c1ccccc1,0.731 (inactive),0.83,0.391,-1.73 (inactive),-0.3 (inactive),-0.424 (inactive)
CCCCC(=C=CC[C@H](O)c1ccc(OCCO)cc1)C[C@H](O)c1cc(Cl)cc(Cl)c1O,-0.0399 (inactive),0.416,-1.51,-2.25 (inactive),-0.0695 (inactive),-0.301 (inactive)
CCOC(=O)C[C@H]1[C@H](OC(=O)c2cc3ccccc3oc2=O)[C@@H](NC(=O)c2ccc3ccccc3c2)c2cc(OCCCO)ccc2N1C(=O)Cc1ccc(OC)cc1,0.515 (inactive),0.335,-0.791,-2.96 (inactive),0.204 (inactive),-0.322 (inactive)
